Reference: ChEMBL document CHEMBL1157539, “Thousands of chemical starting points for antimalarial lead identification” (Nature, 2010)

Columns and labels:
Assay type in all cases: functional
Plasmodium falciparum [1] = assay: GSK_TCMDC: Inhibition of Plasmodium falciparum 3D7 in whole red blood cells, using parasite LDH activity as an index of growth. Test compounds present at 2uM
Plasmodium falciparum [2] = assay: GSK_TCMDC: Inhibition of Plasmodium falciparum Dd2 in whole red blood cells, using parasite LDH activity as an index of growth. Test compounds present at 2uM
HepG2 = assay: GSK_TCMDC: Percent inhibition of human HepG2 cell line. Test compounds present at 10uM.

Row | Structure (SMILES) | Inhibition (Plasmodium falciparum [1]) | Inhibition (Plasmodium falciparum [2]) | Inhibition (HepG2)
1 | CC(C)(C)c1nn(-c2ccc(Cl)cc2)c2[nH]c(=O)c(CNCc3ccc4c(c3)OCO4)cc12 | 100% | 98% | 15%
2 | COc1ccc(CNC2CCN(C)CC2)cc1-c1ccc(S(=O)(=O)NCCc2ccccn2)c(F)c1.O=C(O)C(F)(F)F | 100% | 55% | 3%
3 | O=C(/C=C/c1ccc(Cl)cc1)NCCCCCN1CCC(c2c[nH]c3ccccc23)CC1 | 99% | 15% | 42%
4 | CC1CC(NCCCNc2cc(=O)c3ccccc3[nH]2)c2cc(Cl)c(Cl)c(Cl)c21 (stereo not given) | 100% | 69% | 0%
5 | CC(C)Sc1ccc(Cl)cc1CON1C(=N)N=C(N)NC1(C)C.Cl | 93% | 90% | 66%
6 | CCN(CC)CCN(Cc1ccc(-c2ccc(C(F)(F)F)cc2)cc1)C(=O)Cn1c(CCc2ccc(F)c(F)c2F)nc(=O)c2cccnc21.O=C(O)C(O)C(O)C(=O)O | 89% | 20% | 29%
7 | CCOc1ccc2c(N/N=C/c3cccc([N+](=O)[O-])c3)cc(C)nc2c1 | 100% | 97% | 4%
8 | Cc1cc(-c2nc3ccc(CN4CCN(C)CC4)cc3[nH]2)nn1Cc1cc(Cl)ccc1OCc1ccccc1.Cl | 100% | 52% | 3%
9 | CN1CCN(CCCN(Cc2ccc(-c3ccc(CNCc4ccc5c(c4)OCO5)cc3)cc2)C(=O)Nc2ccccc2)CC1.O=C(O)C(F)(F)F | 94% | 77% | 36%
10 | Cc1cccc2nc(-c3cccc(-c4cccc(NC(=O)Cc5ccc[n+]([O-])c5)c4)c3)[nH]c12 | 100% | 99% | 0%
11 | COc1ccc(-c2ccc3c(-c4ccc(F)cc4)cnc(N)c3c2)cn1 | 99% | 86% | 4%
12 | COc1ccc2nccc([C@@H](O)CN3CCC(NCc4cc5oc(=O)[nH]c5cc4Cl)CC3)c2c1.O=C(O)C(=O)O | 100% | 91% | 1%
13 | COc1ccc2nccc([C@@H](O)CN3CCC(NCc4cc5ccccc5[nH]4)CC3)c2n1.O=C(O)C(=O)O | 100% | 55% | 17%
14 | COc1ccc2ncc(C#N)c(CCN3C[C@H](CNCc4ccccc4)[C@H](O)C3)c2n1.Cl | 91% | 24% | 3%
15 | CCn1c(-c2nonc2N)nc2c(-c3cccc(NC(=O)NC45CC6CC(CC(C6)C4)C5)c3)ncc(OCCCN)c21.O=C(O)C(F)(F)F | 94% | 63% | 100%
16 | Cc1cccc(C)c1N1CCN(C2CCC(NC(=O)c3cc4ccccc4[nH]3)CC2)CC1 (stereo not given) | 100% | 64% | 31%
17 | CCN(CC)CCCC(C)Nc1ccnc2ccc(-c3ccccc3)cc12 (stereo not given) | 98% | 21% | 0%
18 | CN1CCC(OC(=O)c2cc3cc(-c4ccccc4)ccc3n2S(=O)(=O)c2ccccc2)CC1.Cl | 88% | 10% | 31%
19 | Cc1cnc(Nc2ccccc2)nc1NCCC(=O)Nc1ccccc1.O=C(O)C(F)(F)F | 89% | 7% | 10%
20 | COc1cc(C(=O)N2N=C(c3c(-c4ccccc4)c4cc(Br)ccc4[nH]c3=O)CC2c2cccc([N+](=O)[O-])c2)cc(OC)c1OC (stereo not given) | 93% | 95% | 1%

Row | Structure (SMILES) | Inhibition (Plasmodium falciparum [1]) | Inhibition (Plasmodium falciparum [2]) | Inhibition (HepG2)
21 | NC1CCCN(Cc2cccc(-c3ccc(-c4nc5cc(C(F)(F)F)ccc5[nH]4)cc3)c2)C1.O=C(O)C(F)(F)F (stereo not given) | 99% | 96% | 47%
22 | O=C(Nc1ccc(N2CCN(Cc3cccc(F)c3)CC2)cc1)c1cccs1.O=C(O)C(F)(F)F | 95% | 92% | 0%
23 | N=C(N)c1ccc(Oc2ccc(C(=N)N)cc2)cc1.O=S(=O)(O)CCO | 92% | 85% | 18%
24 | CCN(CC)CCNc1ccnc2[nH]c3ccc(C)cc3c12 | 100% | 81% | 9%
25 | COc1ccc(COc2cc(NCCCN)nc3ccccc23)cc1 | 100% | 5% | 3%
26 | CCOc1ccc2c(=NN=Cc3ccc(OC)c(OC)c3)cc(C)[nH]c2c1 | 100% | 58% | 22%
27 | COc1cc2nc(N3CCC(CNC(=O)c4ccc(-c5cccc(C#N)c5)cc4)CC3)nc(N)c2cc1OC | 100% | 100% | 18%
28 | Cc1cc(OCc2ccncc2)cc2c1C(=O)CC(C)(C)O2 | 99% | 0% | 0%
29 | CCCCCN1CCCC(NS(=O)(=O)c2ccc(C(=O)Nc3cccc(C(F)(F)F)c3)cc2)C1.O=C(O)C(F)(F)F (stereo not given) | 97% | 3% | 30%
30 | O=C(N[C@H]1CCN(Cc2ccc(OCCN3CCNCC3)c(Cl)c2)C1)c1ccc(Cl)c(Cl)c1.O=C(O)C(F)(F)F | 100% | 5% | 50%
31 | CN1CCN(CCCN(Cc2ccc(-c3cccc(CNC4CCCC4)c3)cc2)C(=O)Nc2ccccc2)CC1.O=C(O)C(F)(F)F | 92% | 76% | 28%
32 | CC1CCC(NC(=O)c2nn(-c3ccc(Cl)cc3)c(=O)c3ccccc23)CC1 (stereo not given) | 91% | 67% | 3%
33 | FC(F)(F)c1cccc(-c2cc(NCCCn3ccnc3)nc(-c3ccncc3)n2)c1 | 100% | 100% | 50%
34 | CCn1c(C=Cc2cc(Br)ccc2O)nc2ccccc2c1=O | 95% | 95% | 6%
35 | CC(C)(CNC(=O)C1CCN(CCOc2ccc(F)c(F)c2)CC1)c1nc(-c2ccc(Cl)c(O)c2)c(-c2ccncc2)[nH]1.Cl | 100% | 19% | 41%
36 | COCCN1CCN(Cc2ccc(-c3cccc(-c4nc5ccccc5[nH]4)c3)cc2)CC1.O=C(O)C(F)(F)F | 93% | 10% | 32%
37 | Cc1cc(NC2CCCC2)nc(Nc2ccccc2C)n1 | 88% | 20% | 0%
38 | CC(C)Cn1c(Sc2ccc(C#N)c([N+](=O)[O-])c2)nnc1-c1ccc(N(C)C)cc1 | 98% | 98% | 4%
39 | CC(C)c1ccc(CN2CCCCC(NC(=O)c3cc(-c4ccccc4Cl)cs3)C2)cc1.O=C(O)C(F)(F)F (stereo not given) | 100% | 64% | 8%
40 | Nc1c(-c2ccc(C(=O)NCCNCc3ccccc3)cc2)cnn1-c1ccc(C(F)(F)F)cc1.O=C(O)C(F)(F)F | 85% | 2% | 23%

Row | Structure (SMILES) | Inhibition (Plasmodium falciparum [1]) | Inhibition (Plasmodium falciparum [2]) | Inhibition (HepG2)
41 | CCN(CC)CCN(Cc1ccc(-c2ccc(C(F)(F)F)cc2)cc1)C(=O)c1ccc(-c2ccc(NC(=O)OC)cc2C)cc1 | 93% | 42% | 66%
42 | CN1CCCN(Cc2ccc(-c3cccc(NC(=O)c4cccc(C#N)c4)c3)cc2)CC1.O=C(O)C(F)(F)F | 100% | 64% | 17%
43 | Cc1ccc(OCC2CCN(c3ncc(C(=O)NC4CC4)cc3Cl)CC2)cc1 | 88% | 72% | 2%
44 | Cc1cc(N[C@@H](CC(C)C)C(=O)NCCc2ccccc2)nc(NCCc2cccs2)n1.O=C(O)C(F)(F)F | 89% | 16% | 0%
45 | O=C(NCCc1ccccc1)N(Cc1ccccc1-c1ccc(CNC2CCCC2)cc1)C1CCN(Cc2ccccc2)CC1.O=C(O)C(F)(F)F | 96% | 95% | 96%
46 | COc1ccc(CNC(=O)c2cnc3c(O)cccc3c2Nc2cccc(NC(=O)c3ccc(F)cc3)c2)cc1.O=C(O)C(F)(F)F | 91% | 65% | 50%
47 | Cc1ncsc1CCN1C(=O)CC2(C1=O)C(=O)N(Cc1ccccc1)c1ccc(Cl)cc12 (stereo not given) | 86% | 46% | 0%
48 | c1ccc(CN2CCC(NCc3ccc(-c4cncc5ccccc45)cc3)CC2)cc1 | 98% | 19% | 21%
49 | CNC(=O)CC(=O)NCCc1ccc(Cl)cc1 | 99% | 1% | 0%
50 | Cc1cccc2nc(-c3cccc(-c4cccc(NC(=O)NC5CC5c5ccccc5)c4)c3)[nH]c12 (stereo not given) | 98% | 28% | 0%
51 | O=C(NCCCN1CCC(N2CCCCC2)CC1)c1ccc2nc(N3CCCCC3)sc2c1 | 89% | 20% | 11%
52 | O=C(N/N=C/c1nc2ccccc2[nH]1)c1cccc([N+](=O)[O-])c1 | 99% | 82% | 0%
53 | CN1CCN(c2ccnc3ccc(NC(=O)c4ccc(Cl)c(Cl)c4)cc23)CC1 | 100% | 64% | 4%
54 | CC(C)(C)c1cc(C(=O)N2CCN(c3ncccc3C(F)(F)F)CC2)n(Cc2ccccc2)n1 | 100% | 99% | 0%
55 | Cc1cc(NCCC(=O)NCc2cccc(F)c2)nc(Nc2ccccc2)n1.O=C(O)C(F)(F)F | 94% | 15% | 0%
56 | COc1cccc2sc(Nc3nc(-c4ccccn4)cs3)nc12 | 94% | 76% | 41%
57 | Cc1cccc2nc(-c3ccc(-c4ccc(CNCC5CCCO5)cc4)cc3)[nH]c12.O=C(O)C(F)(F)F (stereo not given) | 100% | 81% | 36%
58 | COc1cccc(C(=O)Nc2ccc(Nc3nc(C)cc(N(C)C)n3)cc2)c1 | 92% | 33% | 1%
59 | Fc1ccc2[nH]c(-c3cccc(-c4ccc(CN5CCC(CCN6CCCCC6)CC5)cc4)c3)nc2c1.O=C(O)C(F)(F)F | 100% | 100% | 91%
60 | COc1ccccc1C1CCN(C2CCC(NC(=O)/C=C/c3cc(F)c(F)cc3F)CC2)CC1 (stereo not given) | 85% | 0% | 39%
